# Results: the supplement of paper PMC9694430
# Several values for one entry are separate records, joined by “and”; a condition that tells them apart may be missing. Equal values may be shown once.
# Assays:
# Assay in all cases: thermal shift delta Tm vs DMSO control; higher = stronger stabilization (binding)
# Details in all cases: 12.5 µM; protein concentration 2 µM
# LOC_OS01G57100-cb003 = system: LOC_OS01G57100-cb003
# Method in brief: (§1)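 Rice kinase domain constructs, made in E. coli and purified, were placed in 96-well plates at 2 μM in 19.5 μl of 100 mM potassium phosphate pH 7.5, 150 mM NaCl, 10% glycerol and 5 × SYPRO Orange, with compound in DMSO. A temperature ramp from 25°C to 95°C at 0.05°C/s was used for differential scanning fluorimetry. The melting temperature shift is a triplicate mean compared with DMSO-only protein, derived from Boltzmann fits.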
# LOC_OS01G60330-cb001 = system: LOC_OS01G60330-cb001
# Method in brief: as §1
# LOC_OS01G60700-cb002 = system: LOC_OS01G60700-cb002
# Method in brief: as §1
# LOC_OS01G63280-cb003 = system: LOC_OS01G63280-cb003
# Method in brief: as §1
# LOC_OS01G67340-cb003 = system: LOC_OS01G67340-cb003
# Method in brief: as §1
# LOC_OS01G70970-cb002 = system: LOC_OS01G70970-cb002
# Method in brief: as §1
# LOC_OS02G07810-cb001 = system: LOC_OS02G07810-cb001
# Method in brief: as §1
# LOC_OS02G08530-cb003 = system: LOC_OS02G08530-cb003
# Method in brief: as §1
# LOC_OS02G14120-cb001 = system: LOC_OS02G14120-cb001
# Method in brief: as §1
# LOC_OS02G17970-cb001 = system: LOC_OS02G17970-cb001
# Method in brief: as §1
# LOC_OS02G45750-cb003 = system: LOC_OS02G45750-cb003
# Method in brief: as §1
# LOC_OS02G54510-cb004 = system: LOC_OS02G54510-cb004
# Method in brief: as §1
# LOC_OS03G04050-cb001 = system: LOC_OS03G04050-cb001
# Method in brief: as §1
# LOC_OS03G12390-cb001 = system: LOC_OS03G12390-cb001
# Method in brief: as §1
# LOC_OS03G27990-cb004 = system: LOC_OS03G27990-cb004
# Method in brief: as §1
# LOC_OS03G50450-cb001 = system: LOC_OS03G50450-cb001
# Method in brief: as §1
# LOC_OS03G50810-cb003 = system: LOC_OS03G50810-cb003
# Method in brief: as §1
# LOC_OS04G35114-cb001 = system: LOC_OS04G35114-cb001
# Method in brief: as §1
# LOC_OS04G38480-cb003 = system: T1, LOC_OS04G38480-cb003
# T1 sequence (whole entry): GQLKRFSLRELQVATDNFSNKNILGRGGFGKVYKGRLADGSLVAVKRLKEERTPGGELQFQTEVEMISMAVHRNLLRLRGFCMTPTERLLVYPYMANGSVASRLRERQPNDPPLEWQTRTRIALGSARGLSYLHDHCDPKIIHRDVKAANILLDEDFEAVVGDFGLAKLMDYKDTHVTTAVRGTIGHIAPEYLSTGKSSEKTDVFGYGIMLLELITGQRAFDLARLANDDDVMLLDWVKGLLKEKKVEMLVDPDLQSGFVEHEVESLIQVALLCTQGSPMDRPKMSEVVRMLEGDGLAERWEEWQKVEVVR
# Method in brief: as §1
# LOC_OS04G41100-cb001 = system: T2, LOC_OS04G41100-cb001
# T2 sequence (whole entry): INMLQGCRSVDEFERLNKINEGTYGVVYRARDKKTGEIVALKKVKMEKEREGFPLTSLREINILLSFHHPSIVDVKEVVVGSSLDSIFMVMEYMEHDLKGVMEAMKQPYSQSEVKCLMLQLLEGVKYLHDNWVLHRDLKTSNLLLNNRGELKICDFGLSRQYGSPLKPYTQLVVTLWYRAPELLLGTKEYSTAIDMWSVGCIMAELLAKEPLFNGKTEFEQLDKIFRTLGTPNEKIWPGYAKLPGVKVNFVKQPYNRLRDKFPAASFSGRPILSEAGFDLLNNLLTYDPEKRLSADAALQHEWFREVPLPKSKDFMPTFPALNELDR
# Method in brief: as §1
# 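Note: purified Escherichia coli-expressed rice kinase domain construct.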
Structure (SMILES),thermal shift delta Tm (LOC_OS01G57100-cb003),thermal shift delta Tm (LOC_OS01G60330-cb001),thermal shift delta Tm (LOC_OS01G60700-cb002),thermal shift delta Tm (LOC_OS01G63280-cb003),thermal shift delta Tm (LOC_OS01G67340-cb003),thermal shift delta Tm (LOC_OS01G70970-cb002),thermal shift delta Tm (LOC_OS02G07810-cb001),thermal shift delta Tm (LOC_OS02G08530-cb003),thermal shift delta Tm (LOC_OS02G14120-cb001),thermal shift delta Tm (LOC_OS02G17970-cb001),thermal shift delta Tm (LOC_OS02G45750-cb003),thermal shift delta Tm (LOC_OS02G54510-cb004),thermal shift delta Tm (LOC_OS03G04050-cb001),thermal shift delta Tm (LOC_OS03G12390-cb001),thermal shift delta Tm (LOC_OS03G27990-cb004),thermal shift delta Tm (LOC_OS03G50450-cb001),thermal shift delta Tm (LOC_OS03G50810-cb003),thermal shift delta Tm (LOC_OS04G35114-cb001),thermal shift delta Tm (LOC_OS04G38480-cb003),thermal shift delta Tm (LOC_OS04G41100-cb001)
Cc1ccc(NC(=O)c2cccc(N(C)C)c2)cc1NC(=O)c1ccc(O)cc1,2.98 °C,1.17 °C,1.43 °C,0.32 °C,-0.19 °C,0.28 °C,1.54 °C,1.03 °C,0.45 °C,0.95 °C,0.7 °C,0.45 °C,0.56 °C,0.34 °C,0.26 °C,0.28 °C,0.7 °C,0.46 °C,0.87 °C,0.23 °C
Cc1nc(-c2cn3c(n2)-c2ccc(-c4cnn(C(C)(C)C(N)=O)c4)cc2OCC3)n(C(C)C)n1 [Taselisib (GDC 0032)],0.43 °C,0.33 °C,0.46 °C,0.16 °C,0.07 °C,0.23 °C,0.07 °C,0.84 °C,0.27 °C,0.09 °C,1.34 °C,0.17 °C,0.54 °C,-0.31 °C,0.3 °C,0.34 °C,-0.05 °C,0.68 °C,0.83 °C,0.38 °C
O=C(Nc1ccc(OC(F)(F)F)cc1)c1sccc1NCc1ccnc2ccccc12,0.93 °C,2.48 °C,0.05 °C,6.18 °C,0.22 °C,1.27 °C,1.03 °C,0.68 °C,0.49 °C,0.48 °C,0.52 °C,4.36 °C,0.44 °C,0.88 °C,0.45 °C,0.51 °C,0.48 °C,0.29 °C,0.95 °C,0.59 °C
CC(C)c1ccc2oc3nc(N)c(C(=O)O)cc3c(=O)c2c1 [Amlexanox],1.39 °C,3.07 °C,0.37 °C,0.05 °C,0.99 °C,4.3 °C,0.24 °C,1.49 °C,0.32 °C,-0.09 °C,4.41 °C,0.56 °C,0.67 °C,0.45 °C,1.73 °C,1.46 °C,0.21 °C,2.71 °C,1.28 °C,0.49 °C
Nc1nc(N)c(N=O)c(OCC2CCCCC2)n1,1.14 °C,2.6 °C,1.46 °C,0.91 °C,0.46 °C,1.27 °C,0.51 °C,0.99 °C,2.99 °C,0.61 °C,0.64 °C,0.21 °C,0.46 °C,3.99 °C,2.79 °C,0.35 °C,0.92 °C,1.13 °C,1.28 °C,0.59 °C
Cc1n[nH]c2ncc(C(=O)N3CCC[C@H]3c3ccc(Cl)cc3)cc12,0.92 °C,0.11 °C,0.24 °C,0.09 °C,0.25 °C,0.34 °C,-0.7 °C,1.34 °C,1.35 °C,0.38 °C,0.21 °C,0.12 °C,0.41 °C,0.13 °C,0.35 °C,0.17 °C,0.18 °C,0.28 °C,0.98 °C,0.46 °C
COc1ccc(Cl)cc1NC(=O)Nc1cc(C)nc2ccccc12,1.28 °C,1.01 °C,0.92 °C,0.87 °C,0.83 °C,0.66 °C,1.12 °C,0.89 °C,0.14 °C,0.65 °C,0.37 °C,0.12 °C,0.38 °C,0.21 °C,0.52 °C,0.68 °C,0.32 °C,0.93 °C,0.32 °C,0.36 °C
CCCCNc1ncc(-c2ccc(CN3CCOCC3)cn2)c(NC2CCC(O)CC2)n1 (stereo not given),-0.33 °C,8.95 °C,0 °C,-0.12 °C,1.86 °C,5.72 °C,0.1 °C,1.9 °C,5.78 °C,0.44 °C,13.7 °C,0.36 °C,0.34 °C,2.88 °C,1.94 °C,1.29 °C,5.33 °C,7.84 °C,3.1 °C,0.46 °C
"COc1cc(F)c(F)c(Nc2ccc(I)cc2F)c1NS(=O)(=O)C1(C[C@H](O)CO)CC1 [Refametinib (RDEA119, Bay 86-9766)]",0.45 °C,1.69 °C,0.96 °C,0.75 °C,-0.44 °C,0.49 °C,0.84 °C,0.79 °C,1.54 °C,1.26 °C,0.64 °C,0.25 °C,0.61 °C,0.09 °C,0.41 °C,0.71 °C,0.41 °C,0.19 °C,0.79 °C,0.72 °C
Cn1cc(-c2cnn3c(N)c(Br)c([C@@H]4CCCNC4)nc23)cn1,-0.78 °C,1.36 °C,0.1 °C,0.91 °C,0.29 °C,0.3 °C,2.88 °C,0.14 °C,3.6 °C,-0.03 °C,2.88 °C,0.55 °C,0.3 °C,0.78 °C,0.85 °C,0.38 °C,1.12 °C,1.17 °C,2.62 °C,0.97 °C
CC(C)Oc1ccc(-c2nn([C@@H](C)c3oc4ccc(F)cc4c(=O)c3-c3cccc(F)c3)c3ncnc(N)c23)cc1F,1.03 °C,1.25 °C,0.79 °C,0.47 °C,0.6 °C,0.55 °C,-0.1 °C,0.12 °C,1.41 °C,1.06 °C,-0.54 °C,0.17 °C,0.23 °C,-0.28 °C,0.5 °C,-0.25 °C,0.13 °C,1.09 °C,1.36 °C,0.19 °C
Cc1cnc(-c2cnc(NCCNc3ccc(C#N)cn3)nc2-c2ccc(Cl)cc2Cl)[nH]1,0.99 °C and 1.83 °C,0.47 °C and 0.68 °C,0.39 °C and 1.43 °C,1.2 °C and 1.03 °C,0.03 °C and 0.47 °C,1.08 °C and 1.19 °C,1.11 °C and 0.87 °C,0.72 °C and 0.68 °C,0.07 °C and 0.44 °C,0.65 °C and 2.15 °C,1.15 °C and 1.22 °C,0.15 °C and -0.03 °C,0.11 °C and 0.6 °C,0.22 °C and 0.78 °C,0.17 °C and 0.28 °C,-0.06 °C and 0.47 °C,0.98 °C and 1.26 °C,0.11 °C and 0.59 °C,0.39 °C and 1.23 °C,0.54 °C and 0.66 °C
CC(C)(C)c1cnc(CSc2cnc(NC(=O)C3CCNCC3)s2)o1,0.61 °C,1.41 °C,1.28 °C,0.71 °C,-0.45 °C,0.26 °C,0.43 °C,0.72 °C,0.42 °C,-0.01 °C,0.84 °C,0.08 °C,0.58 °C,0.18 °C,0.11 °C,0.05 °C,0.57 °C,0.29 °C,0.55 °C,10.7 °C
